The source of these data is ChEMBL document CHEMBL3988442, “University of Dundee, Small-Polar-MMV Screening Library” (2021).

The assay concerns the target T1, Aspartate--tRNA(Asp/Asn) ligase (Mycobacterium tuberculosis (strain ATCC 25618 / H37Rv)) (UniProt P9WFW3).
T1 sequence (whole entry): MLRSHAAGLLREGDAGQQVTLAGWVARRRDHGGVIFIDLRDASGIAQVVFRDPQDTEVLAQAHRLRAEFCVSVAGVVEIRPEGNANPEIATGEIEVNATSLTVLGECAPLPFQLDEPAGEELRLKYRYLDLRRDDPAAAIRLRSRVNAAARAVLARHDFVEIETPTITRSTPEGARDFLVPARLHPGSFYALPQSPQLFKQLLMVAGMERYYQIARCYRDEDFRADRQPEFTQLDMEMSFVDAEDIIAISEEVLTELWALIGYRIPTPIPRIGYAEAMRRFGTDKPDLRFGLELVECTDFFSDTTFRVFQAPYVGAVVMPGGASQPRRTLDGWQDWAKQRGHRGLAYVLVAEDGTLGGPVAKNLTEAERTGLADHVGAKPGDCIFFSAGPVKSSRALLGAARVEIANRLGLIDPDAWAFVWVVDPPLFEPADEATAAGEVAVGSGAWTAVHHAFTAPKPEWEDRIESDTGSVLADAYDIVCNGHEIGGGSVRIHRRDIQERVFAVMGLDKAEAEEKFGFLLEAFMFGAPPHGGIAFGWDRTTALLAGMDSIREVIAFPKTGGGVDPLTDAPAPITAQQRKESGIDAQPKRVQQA
The assay is described as follows: Assay for Asp RNA synthetase-1 from Mycobacterium tuberculosis. It counts as functional. Also on record: scale not given: in the data most compounds retested in dose-response had high values. The conditions noted are these: 30 µM.
As to `CCOC(CC)C(=O)NCc1ccnc(Oc2ccc(F)cc2)c1` (stereo not given), the Percent Effect was 0.301%.
The result for `Cc1cn2c(n1)CCC(NC(=O)c1cc(Br)cn1C)C2` (stereo not given) reads -1.87%; that for `Cc1noc(C(C)C)c1C(=O)NS(=O)(=O)c1ccc(Cl)cc1`, -2.79%; that for `CC(=O)c1ccc(N2CCC(CO)(CCOc3ccccc3)CC2)nc1`, 0.327%.
The result for `Cc1cc(C)c2nc(CN3CCOC(CCO)C3)cc(O)c2c1` (stereo not given) reads -0.725%; that for `COc1cnc(C2(O)CCN(C(=O)c3ccncc3)CC2)c(OC)n1`, -2.63%.
The result for `COCc1cccc(NS(=O)(=O)c2cc(C(=O)O)cs2)c1` reads 0.144%; that for `Cc1cccc(COC[C@@H]2CC[C@H]3[C@H](CCN3Cc3ccco3)O2)n1`, -0.843%.
In the case of `COCCNC(=O)NCc1ccc(OC(C)C)c(F)c1`, the Percent Effect is -1.07%.
Consider `Cc1cnc(CN(C)C2CCN(CC(=O)N(C)c3nccs3)C2)o1` (stereo not given), for which the Percent Effect was -1.66%.
The result for `O=C(C1CC=CC1)N1CCC2(CC1)CN(Cc1ccccn1)CCO2` reads -0.381%.
On to `CCCC(C)(C)NC(=O)c1ccc(CC2CC(=O)NC2=O)cc1` (stereo not given), for which the Percent Effect is -0.604%.
Turning to `CN(Cc1nccs1)c1nc(-c2ccccn2)nc2c1CCNCC2`, the Percent Effect was determined as 2.26%.
The result for `Cn1cc(CNCCn2cccn2)c(-c2cccnc2)n1` reads 1.65%.
On to `COc1ccnc(N2CCN(C(=O)CN3CCCC3=O)CC2)n1`, for which the Percent Effect is -1.88%.
The result for `CCN1CCC(NC(=O)CN2CCCCC2Cn2cc(C)cn2)CC1` (stereo not given) reads -0.102%; that for `COC(=O)c1ccc(N2CCN(CCC(=O)NC(N)=O)C(C)C2)cc1` (stereo not given), 3.04%.
Under `COc1cc(C)nc(N2CCN(C(=O)CCc3cscn3)CC2)n1` stands -2.13%.
Turning to `COCC(=O)N(C)Cc1ccc(Cl)c(Cl)c1`, the Percent Effect is -3.56%.
Take `COc1cccc(CNC(=O)CN2CCCCC2Cn2cccn2)c1` (stereo not given): the Percent Effect came out at 0.922%.
